Measurements as given in PubChem BioAssay (NCI).
This is part of a sample that, as a whole, favours compounds with a hit. Of some 79,000 tested, about 15% had one in any assay. The source made the active and inactive calls. Cut-off read from the data, not from the text of the source: active = growth inhibition above about 70%; inactive = the rest.

Experiments:
[1] = NCI Yeast Anticancer Drug Screen. Data for the rad52 strain (AID 147);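 note: 0% = growth of vehicle-treated control cultures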; details: S. cerevisiae rad52 mutant growth inhibition, hits give high values
Procedure, shortened: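 Read-out: growth inhibition versus vehicle-treated controls. Cells were a DNA repair-deficient yeast strain treated with compounds.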

[2] = NCI Yeast Anticancer Drug Screen. Data for the wt1 strain (AID 149);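 note: 0% = growth of vehicle-treated wt1 cultures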; details: S. cerevisiae wt1 strain (SPY 50644) growth inhibition, hits give high values
Procedure, shortened: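 Yeast wt1 strain exposed to compounds; growth inhibition measured relative to vehicle-treated controls.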

[3] = NCI Yeast Anticancer Drug Screen. Data for the rad50EPP+ strain (AID 151);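 note: 0% = growth of vehicle-treated control cultures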; details: S. cerevisiae rad50 mutant strain, hits give high values
Procedure, shortened: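 Growth inhibition read against vehicle controls in rad50EPP+ yeast, a strain altered in DNA damage repair, after compound exposure.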

[4] = NCI Yeast Anticancer Drug Screen. Data for the mgt1 strain (AID 153); details: S. cerevisiae mgt1 mutant growth inhibition, hits give high values
Procedure, shortened: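 mgt1 yeast grown with test compound; read-out is growth inhibition versus vehicle-treated cultures.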

[5] = NCI Yeast Anticancer Drug Screen. Data for the rad50 strain (AID 155);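 note: 0% = growth of vehicle-only cultures of the same strain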; details: S. cerevisiae rad50 strain growth inhibition, hits give high values
Procedure, shortened: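 Yeast carrying a defined DNA repair defect were exposed to test compounds, and growth was compared with vehicle-treated controls to give percent inhibition.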

[6] = NCI Yeast Anticancer Drug Screen. Data for the mec2-1 strain (AID 157); details: S. cerevisiae mec2-1 strain, hits give high values
Procedure, shortened: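 Yeast mec2-1 mutant treated with compound. Readout: growth inhibition vs vehicle controls.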

[7] = NCI Yeast Anticancer Drug Screen. Data for the rad14 strain (AID 159);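 note: 0% = growth of vehicle-treated control cultures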; details: S. cerevisiae rad14 strain growth inhibition, hits give high values
Procedure, shortened: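 Yeast cells carrying a defined DNA-repair defect were exposed to compounds, and growth inhibition was calculated relative to vehicle-treated control cultures.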

[8] = NCI Yeast Anticancer Drug Screen. Data for the sgs1 mgt1 strain (AID 161);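 note: 0% = growth of cultures given vehicle only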; details: S. cerevisiae sgs1 mgt1 strain, hits give high values
Procedure, shortened: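 Mutant yeast exposed to compound; growth scored against vehicle-only wells.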

[9] = NCI Yeast Anticancer Drug Screen. Data for the CLN2oe strain (AID 163);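 note: 0% = growth of vehicle-only control cultures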; details: S. cerevisiae CLN2oe strain, hits give high values
Procedure, shortened: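 Read-out: yeast growth inhibition, expressed relative to vehicle-only controls. The strain bears an engineered cell-cycle alteration.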

[10] = NCI Yeast Anticancer Drug Screen. Data for the cln2 rad14 strain (AID 165);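 note: 0% = growth equal to vehicle treated cultures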; details: S. cerevisiae cln2 rad14 strain, hits give high values
Procedure, shortened: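 cln2 rad14 yeast strain; compound exposure; growth inhibition read vs vehicle controls.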

[11] = NCI Yeast Anticancer Drug Screen. Data for the bub3 strain (AID 167); details: S. cerevisiae bub3 mutant strain, hits give high values
Procedure, shortened: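 Compounds were applied to a genetically altered yeast strain carrying a cell-cycle control defect. Growth inhibition was scored against vehicle-treated controls.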

[12] = NCI Yeast Anticancer Drug Screen. Data for the wt2 strain (AID 169);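 note: 0% = growth of vehicle-treated yeast cultures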; details: S. cerevisiae wt2 strain growth inhibition, hits give high values
Procedure, shortened: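 Read-out: growth inhibition versus vehicle-treated control cultures after compound exposure of the yeast strain.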

[13] = NCI Yeast Anticancer Drug Screen. Data for the mlh1 strain (AID 171);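 note: 0% = growth of vehicle-treated control cultures of the same strain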; details: S. cerevisiae mlh1 strain growth inhibition, hits give high values
Procedure, shortened: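 Read-out: growth inhibition versus vehicle controls. Strain: engineered yeast with a defined DNA repair or cell cycle defect, compound-treated.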

[14] = NCI Yeast Anticancer Drug Screen. Data for the sgs1 strain (AID 173);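 note: 0% = growth of vehicle-only control cultures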; details: S. cerevisiae sgs1 mutant, hits give high values
Procedure, shortened: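 Read-out: yeast growth inhibition relative to vehicle controls, following compound exposure of a strain with a defined DNA repair/cell cycle alteration.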

[15] = NCI Yeast Anticancer Drug Screen. Data for the mlh1 rad18 strain (AID 175); details: S. cerevisiae mlh1 rad18 strain growth inhibition, hits give high values
Procedure, shortened: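 Yeast w/ defined DNA-repair lesions; compound exposure; growth vs vehicle controls → % inhibition.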

[16] = NCI Yeast Anticancer Drug Screen. Data for the rad18 strain (AID 177); details: S. cerevisiae rad18 mutant growth inhibition, hits give high values
Procedure, shortened: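 Readout: growth inhibition vs vehicle controls. Cells: genetically altered yeast strain, DNA repair defect.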

[17] = at 5.0 µM (retest, dose inferred, filed as 0.5)
[18] = at 50.0 µM (retest, dose inferred, filed as 5.0)

Measured: growth inhibition

O=C(O)c1ccccc1NC(=S)c1ccccc1
inactive: [1]; at 1.2 µM -5% | [1]; at 3.7 µM -1% | [1]; at 11.0 µM -4% | [1]; at 33.0 µM 7% | [1]; at 100.0 µM 67% | [2]; at 1.2 µM 4% | [2]; at 3.7 µM 1% | [2]; at 11.0 µM -4% | [2]; at 33.0 µM -5% | [2]; at 100.0 µM 26% | [3]; at 1.2 µM 13% | [3]; at 3.7 µM 14% | [3]; at 11.0 µM 34% | [3]; at 33.0 µM 53% | [4]; at 1.2 µM 5% | [4]; at 3.7 µM 0% | [4]; at 11.0 µM -3% | [4]; at 33.0 µM 18% | [5]; at 1.2 µM -3% | [5]; at 3.7 µM -26% | [5]; [17] 53% | [5]; at 11.0 µM -20% | [5]; at 33.0 µM -11% | [5]; at 50.0 µM 4.25% | [6]; at 1.2 µM -31% | [6]; at 3.7 µM -10% | [6]; [17] 63% | [6]; at 11.0 µM -26% | [6]; at 33.0 µM -23% | [6]; at 50.0 µM 11.6% | [6]; at 100.0 µM 10% | [7]; at 1.2 µM 2% | [7]; at 3.7 µM 4% | [7]; at 11.0 µM -4% | [7]; at 33.0 µM 17% | [7]; at 100.0 µM 68% | [8]; [17] -20% | [8]; [18] 65% | [8]; at 50.0 µM -0.55% | [9]; at 1.2 µM 0% | [9]; at 3.7 µM 11% | [9]; at 11.0 µM 6% | [9]; at 33.0 µM 10% | [9]; at 100.0 µM 33% | [10]; [17] 27% | [10]; [18] 54% | [10]; at 50.0 µM 1% | [11]; at 1.2 µM -16% | [11]; at 3.7 µM -12% | [11]; [17] 16% | [11]; at 11.0 µM 0% | [11]; at 33.0 µM 5% | [11]; at 50.0 µM 17.4% | [12]; at 1.2 µM -1% | [12]; at 3.7 µM 5% | [12]; at 11.0 µM 1% | [12]; at 33.0 µM 1% | [12]; at 100.0 µM 42% | [13]; at 1.2 µM 3% | [13]; at 3.7 µM 5% | [13]; at 11.0 µM 3% | [13]; at 33.0 µM 5% | [13]; at 100.0 µM 62% | [14]; at 1.2 µM -18% | [14]; at 3.7 µM -6% | [14]; at 11.0 µM -12% | [14]; at 33.0 µM -4% | [14]; at 100.0 µM 53% | [15]; [17] 43% | [15]; at 50.0 µM 1.6% | [16]; at 1.2 µM -16% | [16]; at 3.7 µM -4% | [16]; at 11.0 µM -8% | [16]; at 33.0 µM 16% | [16]; at 100.0 µM 69%
active: [3]; at 100.0 µM 83% | [4]; at 100.0 µM 81% | [5]; [18] 97% | [5]; at 100.0 µM 83% | [6]; [18] 96% | [11]; [18] 79% | [11]; at 100.0 µM 70% | [15]; [18] 99%

Cc1c(C(Cc2ccccc2N(C)C(=O)/C=C\C(=O)O)c2c[nH]c3ccccc23)c2ccccc2n1C (stereo unspecified)
inactive: [1]; at 1.2 µM -5% | [1]; at 3.7 µM 0% | [1]; at 11.0 µM 0% | [1]; at 33.0 µM 7% | [1]; at 100.0 µM 36% | [2]; at 1.2 µM -3% | [2]; at 3.7 µM -6% | [2]; at 11.0 µM -7% | [2]; at 33.0 µM 0% | [2]; at 100.0 µM 40% | [3]; at 1.2 µM -6% | [3]; at 3.7 µM -4% | [3]; at 11.0 µM -6% | [3]; at 33.0 µM -6% | [3]; at 100.0 µM 4% | [4]; at 1.2 µM -3% | [4]; at 3.7 µM -3% | [4]; at 11.0 µM -2% | [4]; at 33.0 µM 5% | [4]; at 100.0 µM 65% | [5]; at 1.2 µM 1% | [5]; at 3.7 µM -2% | [5]; [17] -12% | [5]; at 11.0 µM -9% | [5]; at 33.0 µM 8% | [5]; [18] -12% | [5]; at 100.0 µM 37% | [6]; at 1.2 µM -2% | [6]; at 3.7 µM -4% | [6]; [17] 8% | [6]; at 11.0 µM -5% | [6]; at 33.0 µM 2% | [6]; [18] 8% | [6]; at 100.0 µM 51% | [7]; at 1.2 µM -3% | [7]; at 3.7 µM -11% | [7]; at 11.0 µM -14% | [7]; at 33.0 µM -13% | [7]; at 100.0 µM 33% | [8]; [17] -16% | [8]; [18] -16% | [9]; at 1.2 µM -11% | [9]; at 3.7 µM -2% | [9]; at 11.0 µM -9% | [9]; at 33.0 µM -4% | [9]; at 100.0 µM 42% | [10]; [17] 38% | [10]; [18] 38% | [11]; at 1.2 µM -9% | [11]; at 3.7 µM -6% | [11]; [17] -6% | [11]; at 11.0 µM 4% | [11]; at 33.0 µM 6% | [11]; [18] -6% | [11]; at 100.0 µM 30% | [12]; at 1.2 µM -3% | [12]; at 3.7 µM -4% | [12]; at 11.0 µM -5% | [12]; at 33.0 µM 3% | [12]; at 100.0 µM 49% | [13]; at 1.2 µM -7% | [13]; at 3.7 µM -6% | [13]; at 11.0 µM -7% | [13]; at 33.0 µM 4% | [13]; at 100.0 µM 62% | [14]; at 1.2 µM -5% | [14]; at 3.7 µM -4% | [14]; at 11.0 µM -3% | [14]; at 33.0 µM 7% | [14]; at 100.0 µM 46% | [15]; [17] -9% | [15]; [18] -9% | [16]; at 1.2 µM -14% | [16]; at 3.7 µM -14% | [16]; at 11.0 µM -8% | [16]; at 33.0 µM 0% | [16]; at 100.0 µM 42%
active: [5]; at 50.0 µM 87.8% | [6]; at 50.0 µM 86.8% | [8]; at 50.0 µM 86.9% | [10]; at 50.0 µM 88.1% | [11]; at 50.0 µM 85.5% | [15]; at 50.0 µM 78%
